In PubChem BioAssay (NCATS):
Where “and” joins values, the source holds several entries; their conditions need not be identical. Equal values may be shown once. Inconclusive results are not listed. Calls of active or inactive are those of the source. Unless noted, calls come from the whole dose curve; as a rule, active = well fitted curve in the direction sought with a large enough effect; inconclusive = small, poorly fitted or top-dose-only effect, or another doubt; inactive = no such curve, though single readings can be large; an effect the other way counts as inactive or inconclusive.

Key:
[1] = MultiTox-Fluor Cytotoxicity Assay - LYMP1-002 - Live Cells (AID 955); conditions: LYMP1-002 lymphoblastoid live-cell protease fluorescence viability; series mostly up to 46.1 µM;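 note: cells exposed to compound for 16 hours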; note: potency is the fitted concentration of half-maximal effect
Method in brief: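 After 16 h compound exposure at 37 C, live LYMP1-002 lymphoblastoid cells (2500/well) were quantified by cleavage of cell-permeant GF-AFC substrate, read at 405/510 nm after 60 min. Concentration-response fitted with Hill equation for AC50.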

[2] = MultiTox-Fluor Cytotoxicity Assay - LYMP1-002 - Dead Cells (AID 960); conditions: LYMP1-002 lymphoblastoid cells, dead-cell protease fluorescence; series mostly up to 46.1 µM; note: nearly all actives have a fitted effect of over 60% in size; note: potency is the fitted concentration of half-maximal effect
Method in brief: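 Dead-cell fluorescence (Ex/Em 485/520) after 16 h compound exposure at 37 C of LYMP1-002 lymphoblastoid cells in complete medium; AC50 by Hill equation, with data scaled between DMSO and 15 uM tetraoctylammonium bromide.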

[3] = Cell Viability - LYMP2-005 (AID 967); conditions: LYMP2-005 lymphoblastoid cell viability; series mostly up to 92.2 µM; note: potency is the fitted concentration of half-maximal effect
Method in brief: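 LYMP2-005 human lymphoblastoid cells (2500/well) were treated with compounds for 24 h at 37 C. Intracellular ATP was then measured by CellTiter-Glo luminescence after 30 min at room temperature. AC50 values came from Hill-equation fits of qHTS concentration-response data.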

[4] = Cell Viability - LYMP2-011 (AID 969); conditions: LYMP2-011 lymphoblastoid cells viability; series mostly up to 92.2 µM; note: nearly all actives have a fitted effect of over 60% in size; note: potency is the fitted concentration of half-maximal effect
Method in brief: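 Cytotoxicity qHTS with ATP content as read-out: lymphoblastoid cells (2500/well) exposed to compound for 24 h at 37 C, then luciferase luminescence measured. Concentration-response data fitted with the standard Hill equation to give AC50.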

[5] = Cell Viability - LYMP2-019 (AID 973); conditions: LYMP2-019 lymphoblastoid cell line viability; series mostly up to 92.2 µM; note: nearly all actives have a fitted effect of over 55% in size; note: potency is the fitted concentration of half-maximal effect
Method in brief: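 AC50 values come from Hill-equation fits of luminescent intracellular ATP (CellTiter-Glo, 30 min, room temperature) following 24 h compound exposure at 37 C. Cells: LYMP2-019 lymphoblastoid line, 2500 per well, in complete culture medium.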

[6] = Cell Viability - LYMP2-002 (AID 977); conditions: LYMP2-002 lymphoblastoid cell viability, qHTS; series mostly up to 92.2 µM; note: potency is the fitted concentration of half-maximal effect
Method in brief: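 Human lymphoblastoid cells (2500/well) in complete medium were preincubated 5 hr at 37 C, then exposed to compounds for 24 hr at 37 C. Intracellular ATP was read by CellTiter-Glo luminescence; AC50 came from Hill-equation concentration-response fits.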

[7] = Cell Viability - LYMP2-008 (AID 980); conditions: LYMP2-008 lymphoblastoid cell viability, qHTS; series mostly up to 92.2 µM; note: nearly all actives have a fitted effect of over 60% in size; note: potency is the fitted concentration of half-maximal effect
Method in brief: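 Cytotoxicity determined from ATP-dependent luciferase luminescence (CellTiter-Glo) following 24 h compound exposure of human lymphoblastoid LYMP2-008 cells at 37 C. Concentration-response data fitted to the Hill equation to give AC50.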

[8] = Cell Viability - LYMP2-014 (AID 983); conditions: LYMP2-014 lymphoblastoid cells, viability qHTS; series mostly up to 92.2 µM; note: nearly all actives have a fitted effect of over 50% in size; note: potency is the fitted concentration of half-maximal effect
Method in brief: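 Intracellular ATP loss, read by luciferase luminescence, measures acute cytotoxicity after 24 h compound exposure of lymphoblastoid LYMP2-014 cells (2500/well, 37 C). Concentration-response data fitted to the Hill equation for AC50.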

[9] = Cell Viability - LYMP2-016 (AID 984); conditions: LYMP2-016 lymphoblastoid cell viability, qHTS; series mostly up to 92.2 µM; note: nearly all actives have a fitted effect of over 55% in size; note: potency is the fitted concentration of half-maximal effect
Method in brief: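 Cytotoxicity was scored by luminescent ATP content (CellTiter-Glo) after 24 h compound exposure at 37 C of a human lymphoblastoid line at 2500 cells/well. Concentration-response data were fitted to the Hill equation for AC50.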

[10] = Cell Viability - LYMP2-018 (AID 985); conditions: LYMP2-018 lymphoblastoid cells, viability (qHTS); series mostly up to 92.2 µM; note: nearly all actives have a fitted effect of over 50% in size; note: potency is the fitted concentration of half-maximal effect
Method in brief: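 Viability read as CellTiter-Glo luminescence (cellular ATP) after 24 hr compound exposure at 37 C of 2500 LYMP2-018 lymphoblastoid cells/well, pre-plated 5 hr. Hill-equation modelling gave AC50.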

[11] = Cell Viability - LYMP2-020 (AID 986); conditions: series mostly up to 92.2 µM; note: nearly all actives have a fitted effect of over 55% in size; note: potency is the fitted concentration of half-maximal effect
Method in brief: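 Cytotoxicity in qHTS format: luminescent ATP readout from CellTiter-Glo after 24 h compound exposure at 37 C in complete medium. LYMP2-020 lymphoblastoid cells were seeded at 2500/well; concentration-response data fitted to the Hill equation for AC50.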

[12] = Cell Viability - LYMP2-022 (AID 987); conditions: LYMP2-022 lymphoblastoid cell viability; series mostly up to 92.2 µM; note: nearly all actives have a fitted effect of over 55% in size; note: potency is the fitted concentration of half-maximal effect
Method in brief: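 Cytotoxicity read as decreased cellular ATP (CellTiter-Glo luminescence, 30 min room temperature) after 24 hours compound exposure of 2500 lymphoblastoid LYMP2-022 cells/well at 37 C. Concentration-response data fitted with standard Hill equation for AC50.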

[13] = Cell Viability - LYMP2-024 (AID 988); conditions: LYMP2-024 lymphoblastoid cell viability; series mostly up to 92.2 µM; note: nearly all actives have a fitted effect of over 60% in size; note: potency is the fitted concentration of half-maximal effect
Method in brief: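 Cytotoxicity was taken as a decrease in ATP (CellTiter-Glo luminescence) after 24 hr compound exposure at 37 C of LYMP2-024 lymphoblastoid cells, 2500 cells/well. Concentration-response data were fitted to the Hill equation to give AC50.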

[14] = target: Vitamin D3 receptor (Homo sapiens) (UniProt P11473); test: qHTS assay for small molecule agonists of vitamin D receptor signaling (AID 588543; calls by dose curve;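 note: 0% = DMSO basal and 100% = reference agonist control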); conditions: HEK293T VDR-UAS-bla, beta-lactamase ratio, 16 h; series mostly up to 76.8 µM
Method in brief: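 Agonist-mode beta-lactamase reporter: HEK293T VDR-UAS-bla cells in charcoal-stripped 2% FBS, compound series 16 h 37 C, CCF4 2 h RT. EC50 from Hill fit, scaled against DMSO and 50 nM calcitriol control.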

[15] = target: Thyroid hormone receptor beta (Homo sapiens) (UniProt P10828); test: qHTS assay for small molecule agonists of thyroid hormone receptor beta signaling (AID 588545; calls by dose curve;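 note: 0% = DMSO only and 100% = 10 nM T3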); conditions: TR-UAS-bla GripTite HEK 293, beta-lactamase ratio, agonist mode, 18 h, percent of T3 response, DMSO as zero; series mostly up to 76.7 µM
Method in brief: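 Compounds were tested as agonists in TR-UAS-bla-GripTite HEK 293 cells. After 18 hrs at 37 C, CCF4 substrate was added and fluorescence read after 2 hrs at room temperature.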

[16] = target: Tumor necrosis factor (Homo sapiens) (UniProt P01375); test: qHTS assay to identify small molecules that stimulate Tumor Necrosis Factor-alpha (TNF-alpha) secretion (AID 651757; active = well fitted curve in the direction sought with a large enough effect in the signal ratio; the % refers to the signal ratio; note: 0% is about no effect); conditions: Human cells, HTRF 665/615 ratio; series mostly up to 92.2 µM
Method in brief: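 Secreted TNF-alpha quantified by TR-FRET sandwich of two labeled anti-TNF-alpha antibodies, incubated 3 hr at room temperature. Preceded by 17 hr, 37 C compound treatment of THP-1 cells at 3000 cells/well.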

[17] = target: Nuclear receptor ROR-gamma (Homo sapiens) (UniProt P51449); test: qHTS assay for small molecule antagonists of the retinoid-related orphan receptor gamma (ROR-gamma) signaling pathway (AID 651802); conditions: ROR-gamma antagonist cell reporter assay; series mostly up to 92.2 µM; note: nearly all actives have a fitted effect of over 60% in size; note: potency is the fitted concentration of half-maximal effect
Method in brief: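 Luminescence (One-Glo, 30 min RT) measured 16 h after compound addition and doxycycline induction at 37C. Reporter: RORE-luciferase under TET-inducible ROR-gamma in CHO cells.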

[18] = target: Nuclear receptor subfamily 1 group I member 2 (Rattus norvegicus) (UniProt Q9R1A7); test: qHTS assay for small molecule activators of the rat pregnane X receptor (rPXR) signaling pathway (AID 651751; call rule not given here; note: 0% is about no effect); conditions: rPXR reporter cells, luciferase (One-Glo), 24 h
[19] = qHTS assay for small molecule activators of the human pregnane X receptor (PXR) signaling pathway (AID 720659; call rule not given here; note: 0% is about no effect); conditions: DPX-2 HepG2 CYP3A4-luciferase, 24 h; series mostly up to 92.3 µM
[20] = qHTS assay for environmental chemicals that activate the Aryl hydrocarbon Receptor (AhR) signaling pathway (AID 651777); conditions: 1A2-DRE human hepatoma cells, luciferase, 24 h; activation: active compounds read high; note: % of control where 0% means no effect; nearly all actives have a fitted effect of over 15% in size
Method in brief: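 Following a 24 hr incubation with test chemicals at 37 C and 5% CO2, 1A2-DRE human hepatoma cells received One-Glo reagent; after 30 min at room temperature, luciferase output reflected CYP1A2 induction via AhR.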

Sequence of Nuclear receptor ROR-gamma (Homo sapiens) (P51449 whole entry, looked up): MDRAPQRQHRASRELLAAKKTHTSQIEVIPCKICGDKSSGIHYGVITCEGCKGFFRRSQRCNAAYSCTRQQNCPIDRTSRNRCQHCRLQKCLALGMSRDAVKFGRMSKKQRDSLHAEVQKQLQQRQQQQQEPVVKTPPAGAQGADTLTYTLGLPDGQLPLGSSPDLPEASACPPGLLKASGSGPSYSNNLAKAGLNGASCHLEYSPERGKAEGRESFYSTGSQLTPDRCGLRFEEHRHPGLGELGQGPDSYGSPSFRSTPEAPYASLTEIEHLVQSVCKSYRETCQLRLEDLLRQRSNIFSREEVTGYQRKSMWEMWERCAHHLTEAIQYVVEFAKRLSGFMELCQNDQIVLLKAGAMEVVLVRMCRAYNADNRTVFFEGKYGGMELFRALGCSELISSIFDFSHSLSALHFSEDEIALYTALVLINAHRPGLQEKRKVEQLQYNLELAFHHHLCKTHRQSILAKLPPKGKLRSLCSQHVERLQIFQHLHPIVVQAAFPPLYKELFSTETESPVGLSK
Sequence of Thyroid hormone receptor beta (Homo sapiens) (P10828 whole entry, looked up): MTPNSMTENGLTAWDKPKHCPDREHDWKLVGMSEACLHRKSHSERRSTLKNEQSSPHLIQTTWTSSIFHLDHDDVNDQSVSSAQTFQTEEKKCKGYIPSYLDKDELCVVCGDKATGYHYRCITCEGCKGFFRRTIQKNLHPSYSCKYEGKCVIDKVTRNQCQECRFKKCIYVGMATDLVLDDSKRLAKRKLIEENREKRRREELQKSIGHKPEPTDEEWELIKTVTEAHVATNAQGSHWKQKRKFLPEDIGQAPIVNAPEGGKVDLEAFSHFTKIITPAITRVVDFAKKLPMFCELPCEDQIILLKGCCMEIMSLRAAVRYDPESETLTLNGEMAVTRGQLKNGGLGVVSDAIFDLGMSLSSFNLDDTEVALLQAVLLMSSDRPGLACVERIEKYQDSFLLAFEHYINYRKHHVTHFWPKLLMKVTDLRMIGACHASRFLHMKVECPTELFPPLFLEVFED
Sequence of Tumor necrosis factor (Homo sapiens) (P01375 whole entry, looked up): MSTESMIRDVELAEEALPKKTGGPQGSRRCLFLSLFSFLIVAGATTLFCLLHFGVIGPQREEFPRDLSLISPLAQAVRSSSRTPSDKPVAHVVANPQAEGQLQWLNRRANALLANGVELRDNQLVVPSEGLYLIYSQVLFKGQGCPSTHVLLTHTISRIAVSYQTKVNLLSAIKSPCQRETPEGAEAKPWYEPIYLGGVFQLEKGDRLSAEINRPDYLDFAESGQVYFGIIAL
Sequence of Vitamin D3 receptor (Homo sapiens) (P11473 whole entry, looked up): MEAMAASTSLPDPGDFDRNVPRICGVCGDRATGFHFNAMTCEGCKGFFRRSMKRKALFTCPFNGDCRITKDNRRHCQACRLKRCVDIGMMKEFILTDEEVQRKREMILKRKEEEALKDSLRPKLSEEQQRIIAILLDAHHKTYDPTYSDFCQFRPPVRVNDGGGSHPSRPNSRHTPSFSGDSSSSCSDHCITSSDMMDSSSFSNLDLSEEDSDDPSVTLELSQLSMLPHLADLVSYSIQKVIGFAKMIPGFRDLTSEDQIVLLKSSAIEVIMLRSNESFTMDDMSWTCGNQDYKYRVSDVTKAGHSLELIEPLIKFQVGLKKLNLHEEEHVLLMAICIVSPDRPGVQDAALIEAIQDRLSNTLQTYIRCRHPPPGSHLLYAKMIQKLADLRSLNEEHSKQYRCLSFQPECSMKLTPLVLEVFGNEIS
Sequence of Nuclear receptor subfamily 1 group I member 2 (Rattus norvegicus) (Q9R1A7 whole entry, looked up): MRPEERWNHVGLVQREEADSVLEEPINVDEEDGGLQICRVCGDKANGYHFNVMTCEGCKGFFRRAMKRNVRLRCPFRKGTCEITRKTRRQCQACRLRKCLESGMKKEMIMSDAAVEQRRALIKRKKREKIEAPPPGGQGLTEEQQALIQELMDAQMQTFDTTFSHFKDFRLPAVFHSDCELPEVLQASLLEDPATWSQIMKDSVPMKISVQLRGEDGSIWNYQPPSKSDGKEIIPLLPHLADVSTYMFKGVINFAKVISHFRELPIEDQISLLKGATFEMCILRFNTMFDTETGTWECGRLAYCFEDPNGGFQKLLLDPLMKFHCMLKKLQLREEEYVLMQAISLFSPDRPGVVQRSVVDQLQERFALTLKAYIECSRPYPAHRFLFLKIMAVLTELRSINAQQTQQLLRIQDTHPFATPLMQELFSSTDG

O=Cc1ccc(Cl)c(Cl)c1
inactive: Potency [1] | Potency [2] | Potency [3] | Potency [4] | Potency [5] | Potency [6] | Potency [7] | Potency [8] | Potency [9] | Potency [10] | Potency [11] | Potency [12] | Potency [13] | outcome [14] | outcome [15] | outcome [16] | Potency [17] | max response [18] -0.904% | outcome [19]

Nc1ccc2cc3ccccc3cc2c1
inactive: Potency [2] | Potency [3] | Potency [4] | Potency [5] | Potency [6] | Potency [7] | Potency [8] | Potency [9] | Potency [10] | Potency [11] | Potency [12] | Potency [13] | Potency [17]

c1cc(OCC2CO2)cc(OCC2CO2)c1 (stereo not given)
inactive: outcome [14] | outcome [15] | outcome [16] | activation [20] 4% and -2.73% | max response [18] -8.72% and -4.5% | outcome [19]

ClC1=C(Cl)C(Cl)(Cl)C(Cl)=C1Cl
inactive: Potency [1] | Potency [2] | Potency [3] | outcome [14] | outcome [15] | outcome [16] | activation [20] 0.158% and 0.426% | max response [18] 3.04% and -2.94% | outcome [19]

Oc1ccc2cc(SSc3ccc4cc(O)ccc4c3)ccc2c1
inactive: Potency [2] | outcome [15] | outcome [16] | max response [18] -6.62%

CCC(C)Nc1ccc(NC(C)CC)cc1 (stereo not given)
active: Potency [1] 10 µM | Potency [3] 6.31 µM | Potency [4] 6.31 µM | Potency [5] 5.01 µM | Potency [6] 3.98 µM | Potency [7] 3.98 µM | Potency [8] 5.01 µM | Potency [9] 5.01 µM | Potency [10] 3.16 µM | Potency [11] 5.01 µM | Potency [12] 2.51 µM | Potency [13] 2 µM | Potency [17] 13.3 µM
inactive: outcome [14] | outcome [15] | activation [20] -3.51%

Cc1cc(Nc2ccc(O)cc2)ccc1N
inactive: Potency [1] | outcome [14] | outcome [15] | max response [18] -2.27% | outcome [19]
active: Potency [3] 39.8 µM | Potency [4] 50.1 µM | Potency [5] 39.8 µM | Potency [7] 50.1 µM | Potency [8] 50.1 µM | Potency [9] 50.1 µM | Potency [10] 39.8 µM | Potency [11] 39.8 µM | Potency [12] 31.6 µM | Potency [13] 25.1 µM | Potency [17] 21.1 µM

O=C1OC(O)C(C(Cl)Cl)=C1Cl (stereo not given)
inactive: outcome [14] | activation [20] -0.209% | max response [18] -3.61% | outcome [19]
active: Potency [2] 31.6 µM | Potency [3] 15.8 µM | Potency [4] 25.1 µM | Potency [5] 25.1 µM | Potency [6] 25.1 µM | Potency [7] 25.1 µM | Potency [8] 25.1 µM | Potency [9] 25.1 µM | Potency [10] 25.1 µM | Potency [11] 25.1 µM | Potency [12] 15.8 µM | Potency [13] 12.6 µM

CC/C(=C(\c1ccccc1)c1ccc(OCCN(C)C)cc1)c1ccc(O)cc1
inactive: outcome [14] | outcome [16] | activation [20] -5.29%

C/C=C1\C(=O)C[C@H]2[C@@H]3CCC4=CC(=O)CC[C@]4(C)[C@H]3CC[C@]12C
inactive: Potency [1] | Potency [3] | Potency [6] | outcome [15] | outcome [16] | activation [20] -0.115%
active: Potency [2] 25.1 µM | Potency [17] 33.5 µM

C=CC(=O)OCC(CO)(COC(=O)C=C)COC(=O)C=C
inactive: outcome [15] | outcome [16] | activation [20] 2.52% and -1.81% | max response [18] -14.2%

C=C(C)c1ccccc1
inactive: Potency [1] | Potency [2] | Potency [3] | Potency [4] | Potency [5] | Potency [6] | Potency [7] | Potency [8] | Potency [9] | Potency [10] | Potency [11] | Potency [12] | Potency [13] | outcome [14] | outcome [16] | Potency [17] | max response [18] 0.462% | outcome [19]

C=CC(=O)OCCOCCOC(=O)C=C
inactive: outcome [15] | outcome [16] | activation [20] 2.82% | max response [18] 9.16% | outcome [19]
active: Potency [1] 15.8 µM | Potency [2] 25.1 µM | Potency [3] 10 µM | Potency [4] 20 µM | Potency [5] 25.1 µM | Potency [6] 25.1 µM | Potency [7] 31.6 µM | Potency [8] 20 µM | Potency [9] 20 µM | Potency [10] 15.8 µM | Potency [11] 15.8 µM | Potency [12] 12.6 µM | Potency [13] 12.6 µM
